From PubChem BioAssay (NCATS) come the findings set out here.

Records with an inconclusive call do not appear. Entries that show only a call come without a potency. Calls of active or inactive are those of the source. The call rests on the fitted dose curve; in most records, active means well fitted inhibition curve with a large enough effect; inconclusive means small, poorly fitted or top-dose-only effect; inactive means no such curve, though single readings can be large or run the other way.
Potency means the concentration at half of the fitted maximal effect.

N-terminal Xaa-Pro-Lys N-methyltransferase 1 (Homo sapiens), sequence (Q9BV86 whole entry, looked up): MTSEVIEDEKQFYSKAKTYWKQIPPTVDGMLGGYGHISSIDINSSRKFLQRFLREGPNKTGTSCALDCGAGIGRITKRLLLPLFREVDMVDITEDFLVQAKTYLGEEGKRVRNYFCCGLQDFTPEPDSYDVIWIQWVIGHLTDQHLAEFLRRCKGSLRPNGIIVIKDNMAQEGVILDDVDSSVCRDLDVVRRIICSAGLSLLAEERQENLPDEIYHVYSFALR

The target in the assay is N-terminal Xaa-Pro-Lys N-methyltransferase 1 (Homo sapiens) (UniProt Q9BV86). Put plainly: qHTS Assay for Inhibitors of N-terminal methyltransferase 1 (NTMT1): LOPAC validation of the NTMT1 SAHH-coupled ThioGlo3 Assay (AID 1347143).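 Further: SAH from peptide methylation measured as thiol fluorescence via SAHH coupling and ThioGlo3; nearly all actives have a fitted effect of over 70% in size.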 To be noted: recombinant NTMT1, SAHH-coupled ThioGlo3 fluorescence; series mostly up to 114 µM. The method in brief:
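Steps: dispense 125nM NTMT1; pin-transfer test compounds at several concentrations, with 1uM RCC1-6 peptide as control; incubate 1 min; start with reagent holding 100uM SAM, 10uM SAHH, 15uM ThioGlo3; read at 0 and 30 min.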
(In general: Quantitative high-throughput screening tests each substance at several concentrations.)
As to `Nc1nc(N)c(N=O)c(OCC2CCCCC2)n1`, the Potency result was “inactive”.

Regarding `O=C(O)c1cccnc1Nc1cccc(C(F)(F)F)c1`, the Potency result was “inactive”.

Regarding `Cc1c(OCC(F)(F)F)ccnc1CS(=O)c1nc2ccccc2[nH]1` (stereo not given), the Potency is 50.1 µM (active).

As to `O=C(c1ccccc1)c1ccc2n1CCC2C(=O)O` (stereo not given), the Potency entry was “inactive”.

Take `Cc1cccc(-c2[nH]ncc2-c2ccc3ncccc3n2)n1`: the Potency entry was “inactive”.

As to `CC(C)c1ccc2c(c1)c(SC(C)(C)C)c(CC(C)(C)C(=O)O)n2Cc1ccc(Cl)cc1`, the Potency entry is “inactive”.

In the case of `C[C@@H](N)C1CCC(C(=O)Nc2ccncc2)CC1` (stereo not given in full), the Potency entry was “inactive”.

Regarding `CC(=O)N1CCN(c2ccc(OC[C@H]3CO[C@](Cn4ccnc4)(c4ccc(Cl)cc4Cl)O3)cc2)CC1`, the Potency is 50.1 µM (active).

Consider `CC(=O)NC[C@H]1CN(c2ccc(N3CCOCC3)c(F)c2)C(=O)O1`, for which the Potency entry was “inactive”.

As for `O=c1ccc2ccc(O)c(O)c2o1`, the Potency was 39.8 µM (active).

For `Cc1cc(O)c2c(c1)C(=O)c1cc(O)cc(O)c1C2=O`, the Potency was 17.8 µM (active).

In the case of `O=C1NC(=O)C(c2ccccc2[N+](=O)[O-])=C1Nc1ccc(O)c(Cl)c1`, the Potency is 28.2 µM (active).

`O=c1c(O)c(-c2cc(O)c(O)c(O)c2)oc2cc(O)cc(O)c12`: the Potency was 5.01 µM (active).

With `CN(C)C(=O)[C@H](O)[C@H](Cc1ccccc1)NC(=O)c1cc2cc(Cl)ccc2[nH]1`, the Potency result was “inactive”.

For the compound `NNc1nncc2ccccc12`, the Potency is 79.4 µM (active).

Consider `NCCCCNCCCN`, for which the Potency result was “inactive”.

For `COc1cc2c(cc1OC)C1CC(=O)C(CC(C)C)CN1CC2` (stereo not given), the Potency result was “inactive”.

In the case of `NC(=NCc1ccccc1)NC(=O)c1nc(Cl)c(N)nc1N`, the Potency is 56.2 µM (active).

On to `O=Nc1c(-c2c(O)[nH]c3cc(Br)ccc23)[nH]c2ccccc12`, for which the Potency is 14.1 µM (active).

As to `CC1(C)NC(=O)N(c2ccc([N+](=O)[O-])c(C(F)(F)F)c2)C1=O`, the Potency result is “inactive”.

As to `Clc1ccc2c(N3CCN(CCCN4CCN(c5ccnc6cc(Cl)ccc56)CC4)CC3)ccnc2c1`, the Potency was 50.1 µM (active).

Take `CNC[C@H](O)c1ccc(O)c(O)c1`: the Potency result is “inactive”.

As for `CCOC(=O)C1=C(O)C(=O)N(Cc2ccccc2)C1`, the Potency entry was “inactive”.

As to `COc1ccccc1N1CCN(CCN(C(=O)C2CCCCC2)c2ccccn2)CC1`, the Potency entry is “inactive”.

`C[C@@H](c1ncncc1F)[C@](O)(Cn1cncn1)c1ccc(F)cc1F`: the Potency result was “inactive”.
